Experimental data taken from PMC7862700, “An all-to-all approach to the identification of sequence-specific readers for epigenetic DNA modifications on cytosine”.

Molecular target: CRX (Homo sapiens, UniProt O43186 1-299)
Assay: DAPPL (digital affinity profiling via proximity ligation, sequencing); 10 mM Tris-HCl pH 7.5, 50 mM NaCl, 1 mM DTT, 4% glycerol, room temperature, 30 min; GST-TFs on glutathione beads, 16-mer random dsDNA library, 0.1% formaldehyde crosslink after washing; high values mean tight binding
Conditions: protein: recombinant; tags: N-terminal GST; dsDNA, one strand shown
Outline: (§1)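 Beads coated with glutathione captured GST-fused human transcription factors that had been expressed in yeast, and the factors were then given DNA barcodes and pooled with a tag-only sample. The pools were incubated with 200 nmole of a random double-stranded 16-mer DNA library in Tris/NaCl/DTT/glycerol buffer for 30 min at room temperature, washed, crosslinked with 0.1% formaldehyde and proximity-ligated with BsaI/T4 ligase at 37 °C for 1 h. PCR amplification and Illumina NextSeq500 sequencing came last. Binding signal is each hexamer's read frequency for a factor divided by its frequency for the tag-only sample.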

CRX, sequence (O43186 whole entry): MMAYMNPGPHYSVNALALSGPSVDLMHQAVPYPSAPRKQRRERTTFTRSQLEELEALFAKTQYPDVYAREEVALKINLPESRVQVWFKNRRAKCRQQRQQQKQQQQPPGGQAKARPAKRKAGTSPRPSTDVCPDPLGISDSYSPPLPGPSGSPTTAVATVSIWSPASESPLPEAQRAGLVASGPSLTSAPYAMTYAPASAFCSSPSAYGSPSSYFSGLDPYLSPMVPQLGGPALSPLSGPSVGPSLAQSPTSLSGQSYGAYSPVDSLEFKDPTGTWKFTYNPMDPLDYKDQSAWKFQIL

Sequence | binding signal
GACTAT | 1.02 fold enrichment (6-mer frequency, TF over GST control)
TTGAAG | 1.03 fold enrichment (6-mer frequency, TF over GST control)

Molecular target: ETV1 (Homo sapiens, UniProt P50549 1-477)
Assay: as above
Conditions: protein: recombinant; tags: N-terminal GST; dsDNA, one strand shown
Outline: as §1

ETV1, sequence (P50549 whole entry): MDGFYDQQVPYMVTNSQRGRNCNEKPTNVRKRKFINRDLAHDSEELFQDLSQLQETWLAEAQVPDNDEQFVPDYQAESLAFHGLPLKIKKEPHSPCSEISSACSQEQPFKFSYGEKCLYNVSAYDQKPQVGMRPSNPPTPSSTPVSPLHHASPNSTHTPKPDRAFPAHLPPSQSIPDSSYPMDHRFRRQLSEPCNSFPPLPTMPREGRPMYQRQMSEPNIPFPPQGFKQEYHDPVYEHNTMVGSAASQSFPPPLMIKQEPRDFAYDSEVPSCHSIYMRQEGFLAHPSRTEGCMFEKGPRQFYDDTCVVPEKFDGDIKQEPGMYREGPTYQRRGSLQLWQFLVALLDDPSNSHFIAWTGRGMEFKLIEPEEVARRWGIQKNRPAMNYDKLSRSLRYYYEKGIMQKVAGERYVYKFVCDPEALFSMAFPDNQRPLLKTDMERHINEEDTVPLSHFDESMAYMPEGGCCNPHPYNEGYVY

Sequence | binding signal
GAGCTC | 1.05 fold enrichment (6-mer frequency, TF over GST control)
CAAAAG | 1 fold enrichment (6-mer frequency, TF over GST control)
ACACCG | 1.09 fold enrichment (6-mer frequency, TF over GST control)
CAATGA | 1.01 fold enrichment (6-mer frequency, TF over GST control)
CATCAA | 1.01 fold enrichment (6-mer frequency, TF over GST control)
CACCGC | 1 fold enrichment (6-mer frequency, TF over GST control)
GATTGC | 1.02 fold enrichment (6-mer frequency, TF over GST control)
TTGAAG | 1.01 fold enrichment (6-mer frequency, TF over GST control)

Molecular target: T1, ERF (Homo sapiens, UniProt P50548 1-548)
T1 sequence: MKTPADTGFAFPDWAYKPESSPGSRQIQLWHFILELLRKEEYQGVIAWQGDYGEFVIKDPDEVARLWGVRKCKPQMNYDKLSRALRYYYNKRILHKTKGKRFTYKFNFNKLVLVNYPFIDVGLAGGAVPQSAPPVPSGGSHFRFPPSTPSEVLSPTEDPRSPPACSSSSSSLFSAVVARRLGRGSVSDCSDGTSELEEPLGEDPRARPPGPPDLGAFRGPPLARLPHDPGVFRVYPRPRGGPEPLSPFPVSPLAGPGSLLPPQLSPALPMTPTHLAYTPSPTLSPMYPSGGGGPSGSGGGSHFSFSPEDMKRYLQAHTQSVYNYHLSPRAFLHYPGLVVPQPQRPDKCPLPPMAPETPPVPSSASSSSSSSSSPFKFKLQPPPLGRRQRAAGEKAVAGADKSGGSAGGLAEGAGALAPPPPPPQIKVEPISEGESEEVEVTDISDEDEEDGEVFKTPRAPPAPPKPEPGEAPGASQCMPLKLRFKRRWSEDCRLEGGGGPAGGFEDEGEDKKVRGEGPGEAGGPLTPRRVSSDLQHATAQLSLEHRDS
Assay: as above
Conditions: protein: recombinant; tags: N-terminal GST; dsDNA, one strand shown
Outline: as §1

Sequence | binding signal
GCCATT | 1.03 fold enrichment (6-mer frequency, TF over GST control)
ACACCG | 1 fold enrichment (6-mer frequency, TF over GST control)
GCCAAC | 1.03 fold enrichment (6-mer frequency, TF over GST control)
TAACGT | 1.07 fold enrichment (6-mer frequency, TF over GST control)
GTGTTA | 1.06 fold enrichment (6-mer frequency, TF over GST control)
CAAACG | 1.03 fold enrichment (6-mer frequency, TF over GST control)
TCGCGG | 1.09 fold enrichment (6-mer frequency, TF over GST control)
CAATGA | 1.06 fold enrichment (6-mer frequency, TF over GST control)
CATCAA | 1.02 fold enrichment (6-mer frequency, TF over GST control)
CACCGC | 1.07 fold enrichment (6-mer frequency, TF over GST control)
CGCACC | 1.01 fold enrichment (6-mer frequency, TF over GST control)
GAATGC | 1.04 fold enrichment (6-mer frequency, TF over GST control)
GATTGC | 1.02 fold enrichment (6-mer frequency, TF over GST control)
GTTAGC | 1.02 fold enrichment (6-mer frequency, TF over GST control)
GCAACA | 1.01 fold enrichment (6-mer frequency, TF over GST control)
TTGAAG | 1.01 fold enrichment (6-mer frequency, TF over GST control)
CACCTG | 1.07 fold enrichment (6-mer frequency, TF over GST control)
TCATTG | 1.04 fold enrichment (6-mer frequency, TF over GST control)

Molecular target: T2, ETV3L (Homo sapiens, UniProt Q6ZN32 1-361)
T2 sequence: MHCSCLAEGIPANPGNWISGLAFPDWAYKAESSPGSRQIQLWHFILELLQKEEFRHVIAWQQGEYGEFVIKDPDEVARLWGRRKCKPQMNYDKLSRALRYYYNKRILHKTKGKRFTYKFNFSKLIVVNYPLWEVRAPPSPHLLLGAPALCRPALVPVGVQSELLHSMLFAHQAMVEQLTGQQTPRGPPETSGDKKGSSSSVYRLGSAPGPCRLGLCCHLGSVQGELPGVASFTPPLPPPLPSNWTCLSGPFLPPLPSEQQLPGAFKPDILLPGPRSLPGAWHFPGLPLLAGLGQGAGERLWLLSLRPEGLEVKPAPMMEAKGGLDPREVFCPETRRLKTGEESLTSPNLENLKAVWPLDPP
Assay: as above
Conditions: protein: recombinant; tags: N-terminal GST; dsDNA, one strand shown
Outline: as §1

Sequence | binding signal
ACACCG | 1.04 fold enrichment (6-mer frequency, TF over GST control)
TCGCGG | 1.04 fold enrichment (6-mer frequency, TF over GST control)
CATCAA | 1.08 fold enrichment (6-mer frequency, TF over GST control)
GAATGC | 1.01 fold enrichment (6-mer frequency, TF over GST control)
GACTAT | 1.04 fold enrichment (6-mer frequency, TF over GST control)
GATTGC | 1.02 fold enrichment (6-mer frequency, TF over GST control)
CACCTG | 1.05 fold enrichment (6-mer frequency, TF over GST control)
TCATTG | 1.04 fold enrichment (6-mer frequency, TF over GST control)
CCGGCG | 1.07 fold enrichment (6-mer frequency, TF over GST control)

Molecular target: T3, ETS2 (Homo sapiens, UniProt P15036 1-469)
T3 sequence: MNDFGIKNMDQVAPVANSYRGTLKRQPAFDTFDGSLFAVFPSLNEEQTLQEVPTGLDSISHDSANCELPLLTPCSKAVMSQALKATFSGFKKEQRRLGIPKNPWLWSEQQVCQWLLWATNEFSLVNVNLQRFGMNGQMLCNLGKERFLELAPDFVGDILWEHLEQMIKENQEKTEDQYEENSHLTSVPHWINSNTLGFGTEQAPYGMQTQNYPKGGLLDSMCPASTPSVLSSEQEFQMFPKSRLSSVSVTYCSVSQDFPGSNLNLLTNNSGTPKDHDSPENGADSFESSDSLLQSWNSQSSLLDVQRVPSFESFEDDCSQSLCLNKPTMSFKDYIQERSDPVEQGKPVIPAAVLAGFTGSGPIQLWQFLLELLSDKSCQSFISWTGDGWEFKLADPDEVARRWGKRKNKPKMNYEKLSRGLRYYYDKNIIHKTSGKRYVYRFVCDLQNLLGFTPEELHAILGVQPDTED
Assay: as above
Conditions: protein: recombinant; tags: N-terminal GST; dsDNA, one strand shown
Outline: as §1

Sequence | binding signal
CAAAAG | 1.04 fold enrichment (6-mer frequency, TF over GST control)
ACACCG | 1.07 fold enrichment (6-mer frequency, TF over GST control)
CAATGA | 1.03 fold enrichment (6-mer frequency, TF over GST control)
CACCGC | 1.05 fold enrichment (6-mer frequency, TF over GST control)
GAATGC | 1.05 fold enrichment (6-mer frequency, TF over GST control)
GTTAGC | 1.01 fold enrichment (6-mer frequency, TF over GST control)
TCATTG | 1 fold enrichment (6-mer frequency, TF over GST control)

Molecular target: T4, SPDEF (Homo sapiens, UniProt O95238 1-335)
T4 sequence: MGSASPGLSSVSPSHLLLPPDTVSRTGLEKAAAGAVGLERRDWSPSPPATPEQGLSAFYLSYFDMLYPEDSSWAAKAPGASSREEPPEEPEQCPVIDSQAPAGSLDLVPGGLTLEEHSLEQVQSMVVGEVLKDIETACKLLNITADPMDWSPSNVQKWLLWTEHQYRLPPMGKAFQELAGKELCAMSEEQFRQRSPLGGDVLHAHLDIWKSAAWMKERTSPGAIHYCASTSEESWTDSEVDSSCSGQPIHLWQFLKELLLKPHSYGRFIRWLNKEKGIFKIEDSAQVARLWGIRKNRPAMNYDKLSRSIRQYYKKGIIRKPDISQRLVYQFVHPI
Assay: as above
Conditions: protein: recombinant; tags: N-terminal GST; dsDNA, one strand shown
Outline: as §1

Sequence | binding signal
ACACCG | 1.09 fold enrichment (6-mer frequency, TF over GST control)
TAACGT | 1.05 fold enrichment (6-mer frequency, TF over GST control)
CAAACG | 1.02 fold enrichment (6-mer frequency, TF over GST control)
TCGCGG | 1.01 fold enrichment (6-mer frequency, TF over GST control)
GAATGC | 1.04 fold enrichment (6-mer frequency, TF over GST control)
TTGAAG | 1.03 fold enrichment (6-mer frequency, TF over GST control)
CACCTG | 1.07 fold enrichment (6-mer frequency, TF over GST control)
ATAGAC | 1.01 fold enrichment (6-mer frequency, TF over GST control)

Molecular target: T5, ETV7 (Homo sapiens, UniProt Q9Y603 1-341)
T5 sequence: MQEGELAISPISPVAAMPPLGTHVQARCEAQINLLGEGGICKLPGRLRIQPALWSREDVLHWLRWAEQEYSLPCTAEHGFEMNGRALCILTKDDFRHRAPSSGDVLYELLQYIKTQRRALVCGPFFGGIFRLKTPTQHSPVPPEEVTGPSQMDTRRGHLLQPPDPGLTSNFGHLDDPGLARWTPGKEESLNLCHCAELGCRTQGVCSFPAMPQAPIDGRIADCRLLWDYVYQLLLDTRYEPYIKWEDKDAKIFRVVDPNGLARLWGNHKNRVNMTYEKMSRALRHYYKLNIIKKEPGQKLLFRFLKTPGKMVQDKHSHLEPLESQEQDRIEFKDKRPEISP
Assay: as above
Conditions: protein: recombinant; tags: N-terminal GST; dsDNA, one strand shown
Outline: as §1

Sequence | binding signal
CAAAAG | 1 fold enrichment (6-mer frequency, TF over GST control)
ACACCG | 1.01 fold enrichment (6-mer frequency, TF over GST control)
TAACGT | 1.01 fold enrichment (6-mer frequency, TF over GST control)
TCGCGG | 1.02 fold enrichment (6-mer frequency, TF over GST control)
GCATAC | 1 fold enrichment (6-mer frequency, TF over GST control)
GAATGC | 1.03 fold enrichment (6-mer frequency, TF over GST control)
GATTGC | 1.03 fold enrichment (6-mer frequency, TF over GST control)
AACAGA | 1.02 fold enrichment (6-mer frequency, TF over GST control)
ATAGAC | 1.1 fold enrichment (6-mer frequency, TF over GST control)

Molecular target: T6, ELF5 (Homo sapiens, UniProt Q9UKW6-2 1-255)
T6 sequence: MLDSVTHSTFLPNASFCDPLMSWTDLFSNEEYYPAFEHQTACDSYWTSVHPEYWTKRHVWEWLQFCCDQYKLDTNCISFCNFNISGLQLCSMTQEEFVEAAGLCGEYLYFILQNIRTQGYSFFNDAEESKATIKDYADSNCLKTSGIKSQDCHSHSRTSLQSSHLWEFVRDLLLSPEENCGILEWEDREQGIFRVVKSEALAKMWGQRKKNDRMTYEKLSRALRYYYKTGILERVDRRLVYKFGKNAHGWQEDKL
Assay: as above
Conditions: protein: recombinant; tags: N-terminal GST; dsDNA, one strand shown
Outline: as §1

Sequence | binding signal
CAAAAG | 1 fold enrichment (6-mer frequency, TF over GST control)
TCGCGG | 1 fold enrichment (6-mer frequency, TF over GST control)
GAATGC | 1.07 fold enrichment (6-mer frequency, TF over GST control)
GATTGC | 1 fold enrichment (6-mer frequency, TF over GST control)

Molecular target: T7, ETV3 (Homo sapiens, UniProt P41162-2 1-143)
T7 sequence: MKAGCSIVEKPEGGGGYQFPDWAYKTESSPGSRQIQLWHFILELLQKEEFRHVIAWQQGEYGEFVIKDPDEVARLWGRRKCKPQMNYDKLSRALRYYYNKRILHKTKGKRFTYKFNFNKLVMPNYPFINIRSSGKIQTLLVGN
Assay: as above
Conditions: protein: recombinant; tags: N-terminal GST; dsDNA, one strand shown
Outline: as §1

Sequence | binding signal
ACACCG | 1.03 fold enrichment (6-mer frequency, TF over GST control)
TAACGT | 1.04 fold enrichment (6-mer frequency, TF over GST control)
CAAACG | 1.04 fold enrichment (6-mer frequency, TF over GST control)
TCGCGG | 1.04 fold enrichment (6-mer frequency, TF over GST control)
CACCGC | 1.04 fold enrichment (6-mer frequency, TF over GST control)
AACAGA | 1.01 fold enrichment (6-mer frequency, TF over GST control)
TTGAAG | 1.02 fold enrichment (6-mer frequency, TF over GST control)
CACCTG | 1.03 fold enrichment (6-mer frequency, TF over GST control)
CCGGCG | 1.05 fold enrichment (6-mer frequency, TF over GST control)
ATAGAC | 1.02 fold enrichment (6-mer frequency, TF over GST control)

Molecular target: ETV6 (Homo sapiens, UniProt P41212 1-452)
Assay: as above
Conditions: protein: recombinant; tags: N-terminal GST; dsDNA, one strand shown
Outline: as §1

ETV6, sequence (P41212 whole entry): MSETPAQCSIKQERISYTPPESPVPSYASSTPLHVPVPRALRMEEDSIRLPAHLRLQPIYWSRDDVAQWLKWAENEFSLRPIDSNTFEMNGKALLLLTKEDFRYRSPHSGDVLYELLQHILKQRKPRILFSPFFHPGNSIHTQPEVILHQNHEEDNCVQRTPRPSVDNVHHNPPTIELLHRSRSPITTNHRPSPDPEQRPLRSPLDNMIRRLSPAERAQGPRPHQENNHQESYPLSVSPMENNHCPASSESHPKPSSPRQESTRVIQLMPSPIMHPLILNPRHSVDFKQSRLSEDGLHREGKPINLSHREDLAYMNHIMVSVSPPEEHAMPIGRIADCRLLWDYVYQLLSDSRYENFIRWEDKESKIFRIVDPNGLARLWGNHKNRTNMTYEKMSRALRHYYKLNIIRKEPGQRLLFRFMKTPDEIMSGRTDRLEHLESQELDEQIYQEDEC

Sequence | binding signal
CAAAAG | 1.01 fold enrichment (6-mer frequency, TF over GST control)
AACGGT | 1.01 fold enrichment (6-mer frequency, TF over GST control)
CAAACG | 1.02 fold enrichment (6-mer frequency, TF over GST control)
GAATGC | 1.01 fold enrichment (6-mer frequency, TF over GST control)
GCAACA | 1.03 fold enrichment (6-mer frequency, TF over GST control)
CACCTG | 1.06 fold enrichment (6-mer frequency, TF over GST control)
CCGGCG | 1.11 fold enrichment (6-mer frequency, TF over GST control)
